SSB-PriA inh: inhibitors of Klebsiella pneumoniae PriA binding to SSB C-terminal tail, primary screen, biochemical, AlphaScreen | PriA–SSB C-terminal tail interaction (Klebsiella pneumoniae) | AlphaScreen SSBct-PriA binding, biotinylated peptide | inhibition, % at 33 µM | actives 0.6% (n = 430,000) | AID 1272365, 2023; in the data active means inhibition mostly above about 37%, no sharp cut-off; inactive means mostly below about 20%;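 further: plate controls were negative control peptide for no effect and reference peptide for full effect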
Rv3671c protease: Rv3671c serine protease inhibitors, primary screen, biochemical, fluorescence polarization, M. tuberculosis H37Rv; inhibition, % at 5.96 µM; P9WHR9; actives 0.048% (n = 320,000); AID 2606, 2010; in the data active means inhibition above about 38%;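 further: extracellular domain of Rv3671c used as enzyme; 0% = enzyme with DMSO and 100% = no enzyme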
Target sequence (P9WHR9 whole entry, looked up, the tested form may be a part): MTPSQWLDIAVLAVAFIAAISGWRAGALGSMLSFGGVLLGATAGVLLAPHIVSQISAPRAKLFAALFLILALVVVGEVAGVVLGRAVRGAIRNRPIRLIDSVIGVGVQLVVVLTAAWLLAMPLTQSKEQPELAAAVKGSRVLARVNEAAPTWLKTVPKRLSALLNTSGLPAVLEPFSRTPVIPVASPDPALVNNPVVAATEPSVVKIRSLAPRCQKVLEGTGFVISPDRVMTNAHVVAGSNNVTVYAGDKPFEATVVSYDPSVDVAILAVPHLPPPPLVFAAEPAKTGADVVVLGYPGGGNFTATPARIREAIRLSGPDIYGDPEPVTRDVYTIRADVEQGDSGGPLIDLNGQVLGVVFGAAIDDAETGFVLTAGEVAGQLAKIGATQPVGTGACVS
Mtb bLac sens: beta-lactam sensitization of Mtb H37Rv, H37Rv; M. tuberculosis H37Rv growth with meropenem, percent inhibition; inhibition, % at 25 µM; actives 0.27% (n = 330,000); AID 434955, 2010; call rule not given here;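 further: growth measured after seven days incubation then overnight dye step; 0% = bacteria only wells and 100% = bacteria with antibiotic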
GDH-TPI counter: GDH-TPI coupling enzyme inhibitors, primary screen, artefact control for M. tuberculosis FBA inhibitor project, biochemical, absorbance, full deck; GDH-TPI coupled enzyme counterscreen, NADH absorbance; AID 588335, 2011; inhibition, % at 4.8 µM; actives 1.2% (n = 360,000); in the data active means inhibition above about 30%;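 further: 0% = DMSO wells and 100% = wells lacking the enzyme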
Mtb FBA inh: Mtb FBA enzyme inhibitors, primary screen, biochemical, fluorescence, strain H37Rv. Fructose-bisphosphate aldolase (Mycobacterium tuberculosis (strain ATCC 25618 / H37Rv)), …. purified M. tuberculosis FBA, fluorescence read-out. inhibition, % at 1 µM. actives 2.3% (n = 360,000); in the data active means inhibition above about 27%;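 further: 0% = vehicle and 100% = reference inhibitor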
UGM FP inh: M. tuberculosis UGM enzyme inhibitors, primary screen, biochemical, fluorescence polarization, single point; inhibition, % at 10 µM; purified UGM, fluorescence polarization probe displacement; AID 504406, 2011; actives 0.06% (n = 320,000); UDP-galactopyranose mutase (Mycobacterium tuberculosis (strain ATCC 25618 / H37Rv)), …; in the data active means inhibition above about 10%, passing the limit was not always enough
Starred values were filed as active, the others as inactive; / = no result given; + = active, no number; ! = repeats disagree. A selection: hits, their analogues and other compounds. The true share with any hit is near 3.2%.

SMILES | SSB-PriA inh | Rv3671c protease | Mtb bLac sens | GDH-TPI counter | Mtb FBA inh | UGM FP inh
CCOc1ccccc1N=c1oc2cc(O)ccc2cc1C(=O)NCC1CCCO1 (centres undefined) | -1 | 12 | -6 | 10 | 166* | -1
COC1=C/C(=C/c2c(N)n3nc(CC(=O)N4CCCCC4)sc3nc2=O)C=CC1=O | / | -3 | 4 | 34* | 2 | -19
O=C(Nc1ccc(Br)cc1-c1nc2ccccc2[nH]c1=O)c1ccccc1 | -2 | / | / | / | / | /
O=C(NC1CCN(c2nc(-c3cccnc3)cs2)CC1)c1cccc(C(F)(F)F)c1 | 13 | / | / | / | / | /
NC(=NN=Cc1ccc(O)cc1)N[N+](=O)[O-] | -41 | / | / | / | / | /
O=C(CCc1csc(NC(=O)Nc2ccccc2)n1)NCc1ccccc1Cl | -2 | / | / | / | / | /
O=C1CN=C(c2ccccc2)c2ccc(Cl)cc2N1 | -38 | / | / | / | / | /
Nc1[nH]c(=O)[nH]c(=O)c1N=Cc1ccccc1 | / | / | / | 7 | 43* | /
CNC(=O)C1CCN(S(=O)(=O)c2c(C)noc2/C=C/N(C)C)CC1 | -14 | -9 | 3 | 35* | -4 | 0
O=C(Nc1cccc(Cl)c1)N1CC2CC(C1)c1cccc(=O)n1C2 (centres undefined) | 4 | / | / | / | / | /
Cc1ccc(/C=N/NC(=O)c2nnn(-c3nonc3N)c2-c2ccccc2)o1 | / | -2 | 9 | 44* | -4 | 1
Cc1nc2sc(C)c(C)n2c(=O)c1NC(=O)Cc1cccs1 | -11 | / | / | / | / | /
CCC(c1nnc(SCC(=O)NCC2CCCO2)n1Cc1ccccc1)N(C)C (centres undefined) | -12 | 5 | 0 | 2 | 1 | -1
CS(=O)(=O)c1ccc(CC(=O)Nc2nnc(C3CCCO3)o2)cc1 (centres undefined) | 61* | / | / | / | / | /
CSc1ccccc1C(=O)Nc1ccc(-c2nc3ccc(C)cc3s2)cc1 | -5 | / | / | / | / | /
Cc1cc(=O)[nH]c(N/N=C/c2ccc(N(C)C)cc2)n1 | / | 3 | -3 | 35* | 14 | 4
Nc1c(Cl)ncnc1NN=Cc1ccccn1 | 110* | / | / | / | / | /
CC1(C)Cc2c(c(-c3ccco3)[nH]c(=O)c2C#N)CO1 | 5 | 10 | -6 | 13 | 14 | 0
CC(=O)NC(c1ccccc1)c1cc([N+](=O)[O-])c2cccnc2c1O (centres undefined) | 44* | -9 | 29 | -2 | -17 | 1
Oc1[nH]c2ccccc2c1C=Nc1ccccc1 | -3 | -10 | -3 | 34* | -6 | 2
CN(C)/C=N/c1ncc(C(=O)c2ccccc2)s1 | / | 7 | 4 | 32* | 1 | -6
O=C(O)c1cc(O)c2c(c1)[C@@H]([C@H]1c3cc(C(=O)O)cc(O)c3C(=O)c3c(O[C@@H]4O[C@H](CO)[C@@H](O)[C@H](O)[C@H]4O)cccc31)c1cccc(OC3O[C@H](CO)[C@@H](O)[C@H](O)[C@H]3O)c1C2=O (some centres undefined) | 11 | 75* | 8 | 16 | -5 | -1
COc1ccc2oc(C(=O)OCc3nnc(-c4ccccc4)o3)c(C)c2c1 | -19 | 1 | -2 | 13 | 5 | 3
O=C(Cn1cc(-c2nnc(-c3ccccc3)o2)c2ccccc21)N1CCc2ccccc21 | -1 | / | / | / | / | /
CCOc1ccc2[nH]c(=O)c(CN(Cc3nnnn3Cc3ccco3)C3CCCCC3)cc2c1 | -1 | 1 | 4 | -2 | 16 | 1
SMILES | SSB-PriA inh | Rv3671c protease | Mtb bLac sens | GDH-TPI counter | Mtb FBA inh | UGM FP inh
CC(CCc1ccccc1)=NNC(=O)c1ccccc1[N+](=O)[O-] | -3 | / | / | / | / | /
O=C(Nc1ccc(-c2cn3ccsc3n2)cc1)C(F)(F)F | 10 | / | / | / | / | /
c1ccc(CSc2n[nH]c(-c3ccccn3)n2)cc1 | 59* | / | / | / | / | /
CSc1ccc(-c2cccc3nncn23)cc1 | / | / | / | 24 | + | /
COc1ccc2cc(/C(C)=N/NC(=O)C3CC3)ccc2c1 | / | -4 | -7 | 2 | + | -4
Cc1cc(NC(=O)c2cn(C3CCCCC3)c(=O)c3c2c2ccccc2n3C)no1 | -8 | -15 | 1 | 4 | 2 | 3
O=C(Cc1ccc(-c2ccccc2)cc1)NCC(=O)N1CCOC(c2ccccc2)C1 (centres undefined) | -10 | / | / | / | / | /
COc1ccc(N(CC(=O)N/N=C/c2ccc(-c3ccc([N+](=O)[O-])cc3)o2)S(=O)(=O)c2ccc(C)cc2)cc1 | / | 1 | 91 | -3 | 1 | 14*
CN(C)c1ccc(C=NNC(=O)c2cccnc2)cc1 | -10 | / | / | 52* | 1 | /
Cc1n[nH]c(=O)c2c(NC(=O)CSc3nnc(-c4ccco4)n3C)oc(C)c12 | 1 | -6 | -2 | 8 | 3 | 47*
CC(=NNC(=O)c1ccco1)c1cccc2ccccc12 | 10 | / | / | / | / | /

Bioassay records as filed in PubChem BioAssay.
